# Measurements as given in PubChem BioAssay (Tox21).
# “And” between values parts separate entries of the source, which are not always exact repeats. Equal entries are not always repeated. Results filed as inconclusive are left out. Where a call stands in place of a potency, no number is given. Values without a mark were called inactive. The source made the active and inactive calls. Unless noted, calls follow the shape of the dose curve; as a rule, active = well fitted curve in the direction sought with a large enough effect in the repeat runs; inconclusive = weak or mixed curves; inactive = no such curve, though single readings can be large; an effect the other way counts as inactive or inconclusive.
# Experiments:
# [1] = qHTS assay to identify small molecule agonists of the retinoic acid receptor (RAR) signaling pathway (AID 1159553)
# Summary of the method: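 Cell line C3RL4, RARE luciferase reporter. Treatment: compounds in DMSO, 6 hr, 37 C, 5% CO2, after overnight plating. Detection: luminescence, 30 min RT after reagent.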
# [2] = qHTS assay to identify small molecule antagonists of the estrogen related receptor (ERR) signaling pathway from Tox21 library - cell viability counter screen (AID 1224834); also: nearly all actives have a fitted effect of over 30% in size; also: potency is read from the fitted curve at half-maximal effect
# Summary of the method: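 Viability readout (CellTiter-Fluor fluorescence, 30 min at 37 C) multiplexed with the ERR assay; cells treated 17.5 h at 37 C with compounds delivered in DMSO.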
# [3] = target: Luciferin 4-monooxygenase (Photinus pyralis) (UniProt P08659); test: qHTS assay to identify small molecule inhibitors of firefly luciferase (AID 1224835); also: nearly all actives have a fitted effect of over 25% in size; also: potency is read from the fitted curve at half-maximal effect; as to activity change, negative = inhibition: series mostly up to about 120 µM
# Luciferin 4-monooxygenase (Photinus pyralis), sequence (P08659 whole entry, looked up): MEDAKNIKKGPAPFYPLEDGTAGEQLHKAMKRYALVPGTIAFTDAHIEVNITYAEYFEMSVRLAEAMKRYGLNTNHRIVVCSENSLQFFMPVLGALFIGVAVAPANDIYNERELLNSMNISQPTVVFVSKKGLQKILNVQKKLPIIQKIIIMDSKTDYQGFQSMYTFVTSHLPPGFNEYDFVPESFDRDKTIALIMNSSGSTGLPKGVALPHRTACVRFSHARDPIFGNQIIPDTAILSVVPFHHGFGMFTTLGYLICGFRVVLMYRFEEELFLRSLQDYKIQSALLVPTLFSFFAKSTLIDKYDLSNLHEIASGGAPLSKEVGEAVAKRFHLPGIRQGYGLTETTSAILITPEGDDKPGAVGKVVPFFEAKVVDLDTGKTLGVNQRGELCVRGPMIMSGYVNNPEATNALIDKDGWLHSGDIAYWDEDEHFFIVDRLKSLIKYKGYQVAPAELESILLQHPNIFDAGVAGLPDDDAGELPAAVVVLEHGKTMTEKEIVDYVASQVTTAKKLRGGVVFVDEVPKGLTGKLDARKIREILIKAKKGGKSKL
# Summary of the method: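 Inhibition of purified Photinus luciferase is measured by luminescence. Substrate levels (D-luciferin, ATP) sit at their KM values. Each compound is tested in a concentration series.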
# [4] = qHTS assay to identify small molecule agonists of the constitutive androstane receptor (CAR) signaling pathway - cell viability counter screen (AID 1224836); also: nearly all actives have a fitted effect of over 45% in size; also: potency is read from the fitted curve at half-maximal effect; as to viability change, negative = cytotoxic: series mostly up to about 92 µM
# Summary of the method: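 Counter screen multiplexed with the CAR reporter readout: HepG2 cells co-transfected with hCAR and the CYP2B6-2.2kb construct receive a 15-concentration compound series and 0.75 uM PK11195 (final), then CellTiter-Fluor fluorescence is read after 23 h.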
# [5] = qHTS assay to identify small molecule antagonists of the constitutive androstane receptor (CAR) signaling pathway - cell viability counter screen (AID 1224837); also: nearly all actives have a fitted effect of over 45% in size; also: potency is read from the fitted curve at half-maximal effect; as to activity change, negative = cytotoxicity: series mostly up to about 92 µM
# Summary of the method: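 Fluorescence from CellTiter-Fluor served as the viability signal. Human hepatoma HepG2 cells stably bearing hCAR and CYP2B6-2.2kb received compound plus CITCO (50 nM final) for 23 hr.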
# [6] = target: Nuclear receptor subfamily 1 group I member 3 (Homo sapiens) (UniProt Q14994); test: qHTS assay to identify small molecule antagonists of the constitutive androstane receptor (CAR) signaling pathway (AID 1224838);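 also: HepG2 cells stably expressing hCAR with CYP2B6 luciferase reporter stimulated by CITCO; nearly all actives have a fitted effect of over 40% in size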; also: potency is read from the fitted curve at half-maximal effect
# Nuclear receptor subfamily 1 group I member 3 (Homo sapiens), sequence (Q14994 whole entry, looked up): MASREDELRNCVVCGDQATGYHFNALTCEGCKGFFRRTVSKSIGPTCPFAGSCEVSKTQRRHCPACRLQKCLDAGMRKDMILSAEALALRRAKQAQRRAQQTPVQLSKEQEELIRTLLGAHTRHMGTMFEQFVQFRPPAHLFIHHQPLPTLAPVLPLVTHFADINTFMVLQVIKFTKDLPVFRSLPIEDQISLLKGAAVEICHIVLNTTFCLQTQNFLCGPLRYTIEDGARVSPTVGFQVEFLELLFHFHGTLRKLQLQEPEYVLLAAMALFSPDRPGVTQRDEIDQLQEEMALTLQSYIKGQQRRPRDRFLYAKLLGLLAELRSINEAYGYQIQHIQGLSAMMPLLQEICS
# Summary of the method: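 Quantitative HTS in double-stable HepG2-CYP2B6-hCAR cells. After 4 h plating, cells get compound (15 concentrations) and CITCO at 50 nM final, incubate 24 h at 37 C, then ONE-Glo luminescence is read.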
# [7] = target: Nuclear receptor subfamily 1 group I member 3 (Homo sapiens) (UniProt Q14994); test: qHTS assay to identify small molecule agonists of the constitutive androstane receptor (CAR) signaling pathway (AID 1224839); also: nearly all actives have a fitted effect of over 15% in size; also: potency is read from the fitted curve at half-maximal effect; as to activation: series mostly up to about 92 µM
# Summary of the method: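 A 15-concentration quantitative screen uses HepG2 cells co-transfected stably with human CAR and CYP2B6-2.2kb reporter. Treatment lasts 24 h with 0.75 uM PK11195 final present; ONE-Glo luminescence is the signal.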
# [8] = qHTS assay to identify small molecule antagonists of the estrogen related receptor signaling pathway with the pleiotropic PPARgamma coactivator (PGC) from Tox21 10K library - cell viability counter screen (AID 1224840; active = well fitted cell-killing curve with a large enough effect in the repeat runs, not every such curve was filed as active; also: nearly all actives have a fitted effect of over 40% in size; also: potency is read from the fitted curve at half-maximal effect)
# Summary of the method: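 Compounds in DMSO, alongside positive and negative controls, were pinned onto PGC/ERR cells (2,000 per well). Exposure lasted 17.5 hours at 37 C, followed by a 30-minute CellTiter-Fluor incubation and fluorescence reading.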
# [9] = target: Thyrotropin receptor (Homo sapiens) (UniProt P16473); test: qHTS assay to identify small molecule agonists of the thyroid stimulating hormone receptor (TSHR) signaling pathway (AID 1224843; calls by dose curve; also: nearly all actives have a fitted effect of over 45% in size; also: potency is read from the fitted curve at half-maximal effect)
# Thyrotropin receptor (Homo sapiens), sequence (P16473 whole entry, looked up): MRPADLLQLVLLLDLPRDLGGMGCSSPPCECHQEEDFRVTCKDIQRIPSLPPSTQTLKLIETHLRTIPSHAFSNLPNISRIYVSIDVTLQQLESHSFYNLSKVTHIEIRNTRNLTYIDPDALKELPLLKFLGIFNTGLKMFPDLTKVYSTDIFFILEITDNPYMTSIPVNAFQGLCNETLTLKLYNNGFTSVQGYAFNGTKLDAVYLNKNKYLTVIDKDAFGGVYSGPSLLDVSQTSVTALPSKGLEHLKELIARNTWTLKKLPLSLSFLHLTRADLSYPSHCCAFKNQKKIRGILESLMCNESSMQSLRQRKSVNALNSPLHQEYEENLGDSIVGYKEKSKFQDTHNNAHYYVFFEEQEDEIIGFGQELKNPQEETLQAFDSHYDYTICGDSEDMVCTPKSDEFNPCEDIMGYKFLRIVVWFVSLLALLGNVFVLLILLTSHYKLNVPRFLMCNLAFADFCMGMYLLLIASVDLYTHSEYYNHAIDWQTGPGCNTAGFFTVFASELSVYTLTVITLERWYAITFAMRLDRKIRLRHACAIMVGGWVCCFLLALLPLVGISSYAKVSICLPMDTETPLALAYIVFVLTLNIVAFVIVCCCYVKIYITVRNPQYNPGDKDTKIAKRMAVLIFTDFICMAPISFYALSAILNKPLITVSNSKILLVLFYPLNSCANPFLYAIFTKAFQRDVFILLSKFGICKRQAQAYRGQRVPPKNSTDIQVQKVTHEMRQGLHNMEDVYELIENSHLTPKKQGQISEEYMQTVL
# Summary of the method: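 HEK293 cells stably bearing the thyrotropin receptor were plated at 800 cells/well and challenged with compound (30 min, RT). Accumulated cAMP was quantified via cAMP-d2 competing for cryptate-tagged antibody.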
# [10] = qHTS assay to identify small molecule antagonists of the retinoid acid receptor (RAR) signaling pathway - cell viability counter screen (AID 1159551); also: nearly all actives have a fitted effect of over 35% in size; also: potency is read from the fitted curve at half-maximal effect
# Summary of the method: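 Following overnight attachment, C3RL4 reporter cells received DMSO-dissolved compounds and then retinol (1 uM final). Six hours later at 37 C, ATP content was measured by CellTiter-Glo luminescence.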
# [11] = qHTS assay to identify small molecule antagonists of the retinoic acid receptor (RAR) signaling pathway (AID 1159552; also: nearly all actives have a fitted effect of over 50% in size; also: potency is read from the fitted curve at half-maximal effect)
# Summary of the method: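 Quantitative HTS in C3RL4 RARE-luciferase reporter cells. Compounds were added with 1 uM (final) retinol; luminescence was read after 6 hr.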
# [12] = qHTS assay to identify small molecule antagonists of the estrogen related receptor signaling pathway with the pleiotropic PPARgamma coactivator (PGC) from Tox21 10K library (AID 1224841; call rule not given here; also: actives are mostly falling curves and most rising ones were filed inactive; nearly all actives have a fitted effect of over 50% in size; also: potency is read from the fitted curve at half-maximal effect; as to activity, negative = inhibition: series mostly up to about 92 µM)
# Summary of the method: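 Compound exposure ran 18 hours at 37 C in PGC/ERR cells (2,000/well) that had first rested 6 hours in a 37 C/5% CO2 incubator. Luciferase activity was then detected with One-Glo after a 30-minute room-temperature step.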
# [13] = qHTS assay to identify small molecule agonists of the estrogen related receptor signaling pathway with the pleiotropic PPARgamma coactivator (PGC) from Tox21 10K library (AID 1224842); also: nearly all actives have a fitted effect of over 15% in size
# Summary of the method: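 Luminescence from One-Glo (30 min, room temperature) measured after PGC/ERR cells had 18 h at 37 C with pinned compound (23 nL in DMSO). Cells had been seeded at 2,000 per well and pre-incubated 6 h.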
compound,measurement,setting,value
COC1CC(=C(c2cccs2)c2cccs2)C[N+](C)(C)C1 (stereo not given),Potency,[1],inactive
same,Potency,[2],inactive
same,Potency,[3],inactive
same,Potency,[4],inactive
same,Potency,[5],inactive
same,Potency,[6],inactive
same,Potency,[7],inactive
same,Potency,[8],inactive
same,Potency,[9],inactive
NC(=S)c1c(Cl)cccc1Cl,Potency,[10],inactive
same,Potency,[11],inactive
same,Potency,[1],inactive
same,Potency,[2],inactive
same,Potency,[3],inactive
same,Potency,[4],inactive
same,Potency,[5],inactive
same,Potency,[8],inactive
same,Potency,[9],inactive
COC(=O)Cc1ccccc1,Potency,[10],inactive
same,Potency,[11],inactive
same,Potency,[1],inactive
same,Potency,[2],inactive
same,Potency,[3],inactive
same,Potency,[4],inactive
same,Potency,[5],inactive
same,Potency,[7],inactive
same,Potency,[8],inactive
C[N+]1(CCF)[C@@H]2CC[C@H]1CC(OC(=O)C(O)(c1ccccc1)c1ccccc1)C2 (stereo not given in full),Potency,[10],inactive
same,Potency,[2],inactive
same,Potency,[3],inactive
same,Potency,[4],inactive
same,Potency,[5],inactive
same,Potency,[7],inactive
same,Potency,[8],inactive
same,Potency,[9],inactive
CC(Cc1ccccc1)NCc1ccccc1Cl (stereo not given),Potency,[2],inactive
same,Potency,[3],inactive
same,Potency,[4],inactive
same,Potency,[5],inactive
same,Potency,[6],inactive
same,Potency,[7],26.6 µM (active)
same,Potency,[8],inactive
same,Potency,[9],inactive
CC1(C)[C@H](C(=O)O[C@H](C#N)c2cccc(Oc3ccccc3)c2)[C@@H]1C=C(Br)Br,Potency,[10],inactive
same,Potency,[2],inactive
same,Potency,[3],inactive
same,Potency,[4],inactive
same,Potency,[5],inactive
same,Potency,[8],inactive
same,Potency,[12],inactive
same,Potency,[13],inactive
CN1CC[C@]23c4c5ccc(O)c4O[C@H]2[C@@H](O)C=C[C@H]3[C@H]1C5,Potency,[10],inactive
same,Potency,[1],inactive
same,Potency,[2],inactive
same,Potency,[3],inactive
same,Potency,[4],inactive
same,Potency,[5],inactive
same,Potency,[6],inactive
same,Potency,[8],inactive
same,Potency,[13],inactive
same,Potency,[9],inactive
CCCCNC(=O)OCC#CI,Potency,[10],68.2 µM (active)
same,Potency,[11],43.1 µM (active) and 54.5 µM (active)
same,Potency,[2],54.2 µM (active) and 68.6 µM (active)
same,Potency,[3],inactive
same,Potency,[4],30.6 µM (active)
same,Potency,[6],54.2 µM (active) and 24.3 µM (active)
same,Potency,[7],inactive
same,Potency,[8],68.2 µM (active) and 61.1 µM (active)
same,Potency,[13],inactive
same,Potency,[9],8.59 µM (active) and 4.33 µM (active)
C[C@]12CC[C@H]3[C@@H](CCC4=CC(=O)CC[C@@H]43)[C@@H]1CC[C@@H]2OC(=O)CCc1ccccc1,Potency,[10],inactive
same,Potency,[11],inactive
same,Potency,[1],inactive
same,Potency,[2],inactive
same,Potency,[3],inactive
same,Potency,[4],inactive
same,Potency,[5],inactive
same,Potency,[7],inactive
same,Potency,[8],inactive
same,Potency,[12],inactive
same,Potency,[13],inactive
same,Potency,[9],inactive
COC1=CC(=O)O[C@@H](/C=C/c2ccc3c(c2)OCO3)C1,Potency,[10],inactive
same,Potency,[11],8.27 µM (active)
same,Potency,[1],inactive
same,Potency,[2],inactive
same,Potency,[3],60.6 µM (active)
same,Potency,[4],inactive
same,Potency,[5],inactive
same,Potency,[8],inactive
same,Potency,[12],18.5 µM (active)
same,Potency,[13],inactive
same,Potency,[9],inactive
CC[N+]1(C)CCCC(OC(=O)C(O)(c2ccccc2)c2ccccc2)C1 (stereo not given),Potency,[1],inactive
same,Potency,[2],inactive
same,Potency,[3],inactive
same,Potency,[4],inactive
same,Potency,[5],inactive
same,Potency,[6],inactive
same,Potency,[7],inactive
same,Potency,[8],inactive
same,Potency,[13],inactive
same,Potency,[9],inactive
CC(Oc1cc(Cl)c(Cl)cc1Cl)C(=O)O (stereo not given),Potency,[10],inactive
same,Potency,[1],inactive
same,Potency,[2],inactive
same,Potency,[3],inactive
same,Potency,[4],inactive
same,Potency,[5],inactive
same,Potency,[6],inactive
same,Potency,[8],inactive
same,Potency,[9],inactive
[Cl-].[Cl-].[Hg+2],Potency,[10],27.2 µM (active) and 6.11 µM (active)
same,Potency,[2],6.08 µM (active) and 4.33 µM (active)
same,Potency,[4],60.8 µM (active) and 7.7 µM (active)
same,Potency,[5],60.8 µM (active) and 5.45 µM (active)
same,Potency,[8],15.3 µM (active) and 2.43 µM (active)
CC(C)c1ccc(OP(=O)(Oc2ccc(C(C)C)cc2)Oc2ccc(C(C)C)cc2)cc1,Potency,[10],inactive
same,Potency,[11],54.9 µM (active)
same,Potency,[1],inactive
same,Potency,[3],inactive
same,Potency,[4],inactive
same,Potency,[5],inactive
same,Potency,[7],30.9 µM (active) and 27.3 µM (active) and 48.5 µM (active)
same,Potency,[8],inactive
same,Potency,[9],13.8 µM (active) and 15.4 µM (active) and 13.7 µM (active)
OCC1CO1 (stereo not given),Potency,[10],inactive
same,Potency,[2],inactive
same,Potency,[3],inactive
same,Potency,[4],inactive
same,Potency,[5],inactive
same,Potency,[8],inactive
c1ccc2c(c1)-c1cccc3cccc-2c13,Potency,[10],inactive
same,Potency,[11],inactive
same,Potency,[1],inactive
same,Potency,[2],inactive
same,Potency,[4],inactive
same,Potency,[5],inactive
same,Potency,[6],inactive
same,Potency,[8],inactive
same,Potency,[9],inactive
CCCCCCCCCCCCN=C(N)N,"activity change, negative = cytotoxicity",[10],2.05% [at 3.27 µM]
same,activation,[1],-2.89% [at 3.75 µM]
same,"viability change, negative = cytotoxic",[2],1.13% [at 3.27 µM]
same,"activity change, negative = inhibition",[3],0.224% [at 4.07 µM]
same,"viability change, negative = cytotoxic",[4],0.263% [at 3.27 µM]
same,"activity change, negative = cytotoxicity",[5],-5.88% [at 3.26 µM]
same,"activity, negative = inhibition",[6],9.02% [at 3.26 µM]
same,"viability change, negative = cytotoxic",[8],2.19% [at 3.27 µM]
same,activation,[9],5.05% [at 3.27 µM]
COc1ccc(C(=O)c2c(C)n(CCN3CCOCC3)c3ccccc23)cc1,Potency,[10],inactive
same,Potency,[11],inactive
same,Potency,[1],inactive
same,Potency,[3],inactive
same,Potency,[4],inactive
same,Potency,[5],inactive
same,Potency,[8],inactive
same,Potency,[12],inactive
same,Potency,[13],inactive
OCCSSCCO,Potency,[10],inactive
same,Potency,[2],inactive
same,Potency,[3],inactive
same,Potency,[4],inactive
same,Potency,[5],inactive
same,Potency,[8],inactive
CCOC(=O)C1OC1(C)c1ccccc1 (stereo not given),Potency,[10],inactive
same,Potency,[2],inactive
same,Potency,[3],inactive
same,Potency,[4],inactive
same,Potency,[5],inactive
same,Potency,[6],inactive
same,Potency,[7],inactive
same,Potency,[8],inactive
same,Potency,[9],inactive
